We go through 13 molecules from PubChem BioAssay (NCATS).

Each structure is given as a SMILES string. Results filed as inconclusive are left out. Values without a mark were called inactive. Calls of active or inactive are those of the source. The call rests on the fitted dose curve; in most records, active means well fitted curve in the direction sought with a large enough effect; inconclusive means small, poorly fitted or top-dose-only effect, or another doubt; inactive means no such curve, though single readings can be large; an effect the other way counts as inactive or inconclusive.

Test [1] is described as follows: qHTS for Inhibitors of the vitamin D receptor (VDR): Hit Validation using a Texas Red Assay (AID 602201). Further: potency means the concentration at half of the fitted maximal effect. In a few lines:
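Fluorescence polarization (Ex 595/Em 615 nm) of Texas Red (7 nM) with 1.5 uM VDR-LBD and LG19078 (final concentrations). Compounds were incubated for 2 hours at room temperature.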
For orientation: In qHTS, concentration-response curves come from the screen itself.

The target of test [2] is Rap guanine nucleotide exchange factor 3 (Homo sapiens) (UniProt O95398). Description: Confirmatory qHTS for antagonist of cAMP-regulated guanine nucleotide exchange factor 3 (EPAC1) (AID 1645880). Further: nearly all actives have a fitted effect of over 55% in size. Further: potency means the concentration at half of the fitted maximal effect.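 On activity, negative = inhibition: plate controls were DMSO only for no effect and full effect of the ATA control for full effect.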 Particulars: EPAC1 Rap1B-BODIPY-GDP exchange, fluorescence; activity, negative = inhibition: at 115 µM (top of the series). A digest of the protocol: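 Released BODIPY-GDP fluoresces less than Rap1-bound BODIPY-GDP; the signal is followed at 480/540 nm at 5-min intervals over 30 min, after 5 min at room temperature. Reactions contain 100 nM EPAC1, 250 nM RAP1B-BODIPY-GDP and 50 uM GDP; results are normalized to ATA and DMSO.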
Chain of Rap guanine nucleotide exchange factor 3 (Homo sapiens) (O95398 whole entry, looked up): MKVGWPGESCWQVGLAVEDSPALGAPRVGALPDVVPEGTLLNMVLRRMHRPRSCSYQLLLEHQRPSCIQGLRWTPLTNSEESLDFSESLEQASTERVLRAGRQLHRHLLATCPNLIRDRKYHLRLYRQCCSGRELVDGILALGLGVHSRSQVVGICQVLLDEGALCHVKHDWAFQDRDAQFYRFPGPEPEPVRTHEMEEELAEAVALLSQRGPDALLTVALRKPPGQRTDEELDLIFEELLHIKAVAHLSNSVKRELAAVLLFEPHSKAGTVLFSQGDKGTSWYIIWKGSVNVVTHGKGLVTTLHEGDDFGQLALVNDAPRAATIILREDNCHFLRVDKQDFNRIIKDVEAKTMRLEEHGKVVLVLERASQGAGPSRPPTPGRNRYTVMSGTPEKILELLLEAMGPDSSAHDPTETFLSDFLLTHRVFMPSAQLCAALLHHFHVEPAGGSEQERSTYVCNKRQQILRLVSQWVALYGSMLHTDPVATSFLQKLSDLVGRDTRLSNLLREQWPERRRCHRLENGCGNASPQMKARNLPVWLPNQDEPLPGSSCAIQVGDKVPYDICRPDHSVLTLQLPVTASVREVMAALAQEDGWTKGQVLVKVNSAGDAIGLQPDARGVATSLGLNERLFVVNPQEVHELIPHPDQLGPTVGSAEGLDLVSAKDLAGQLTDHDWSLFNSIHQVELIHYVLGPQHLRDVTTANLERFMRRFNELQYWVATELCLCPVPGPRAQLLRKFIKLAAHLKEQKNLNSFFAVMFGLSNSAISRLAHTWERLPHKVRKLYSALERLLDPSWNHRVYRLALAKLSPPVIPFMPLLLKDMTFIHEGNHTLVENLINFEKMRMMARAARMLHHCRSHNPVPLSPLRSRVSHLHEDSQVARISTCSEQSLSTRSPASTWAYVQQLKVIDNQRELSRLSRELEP

Test [3] addresses Rap guanine nucleotide exchange factor 4 (Homo sapiens) (UniProt Q8WZA2). Description: Confirmatory qHTS for antagonist of cAMP-regulated guanine nucleotide exchange factor 4 (EPAC2) (AID 1645885). Further: nearly all actives have a fitted effect of over 25% in size. Further: potency means the concentration at half of the fitted maximal effect. On activity change, negative = inhibition: on the % scale 0 is the no-effect control and ±100 the full control effect.
Test [4] has as its target Rap guanine nucleotide exchange factor 3 (Homo sapiens) (UniProt O95398). Description: Counterscreen qHTS for antagonist of cAMP-regulated guanine nucleotide exchange factor 3 (EPAC1) (AID 1645888). Further: % of control where 0% means no effect. In a few lines: (§1)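 Measured: fluorescence of BODIPY-GDP bound to Rap1B, which falls as exchange proceeds. Conditions include 50 uM competing GDP, 5 and 30 min reads, and a later cAMP challenge for antagonist detection.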
Background: Counterscreens check selectivity or assay interference.

Test [5] has the same target. Description: Counterscreen qHTS for agonist of cAMP-regulated guanine nucleotide exchange factor 3 (EPAC1) (AID 1645889). Further: nearly all actives have a fitted effect of over 40% in size. Further: potency means the concentration at half of the fitted maximal effect. In a few lines: as §1
For test [6], the target named is Tumor susceptibility gene 101 protein (Homo sapiens) (UniProt Q99816). Description: qHTS Assay for Iinhibitors of HIV-1 Budding by Blocking the Interaction of PTAP/TSG101: Hit Validation (AID 651600). Further: nearly all actives have a fitted effect of over 70% in size. Further: potency means the concentration at half of the fitted maximal effect. On activity change, negative = inhibition: on the % scale 0 is the no-effect control and ±100 the full control effect. A digest of the protocol: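 FITC-PTAP peptide (50 nM final) binding to Tsg101 binding domain (10 uM final) was measured by polarization after 20 min at r.t. with compounds, in 10 mM HEPES pH 7.5 buffer with 0.15 M NaCl and 0.01% Tween 20.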
Chain of Tumor susceptibility gene 101 protein (Homo sapiens) (Q99816 whole entry, looked up, the tested form may be a part): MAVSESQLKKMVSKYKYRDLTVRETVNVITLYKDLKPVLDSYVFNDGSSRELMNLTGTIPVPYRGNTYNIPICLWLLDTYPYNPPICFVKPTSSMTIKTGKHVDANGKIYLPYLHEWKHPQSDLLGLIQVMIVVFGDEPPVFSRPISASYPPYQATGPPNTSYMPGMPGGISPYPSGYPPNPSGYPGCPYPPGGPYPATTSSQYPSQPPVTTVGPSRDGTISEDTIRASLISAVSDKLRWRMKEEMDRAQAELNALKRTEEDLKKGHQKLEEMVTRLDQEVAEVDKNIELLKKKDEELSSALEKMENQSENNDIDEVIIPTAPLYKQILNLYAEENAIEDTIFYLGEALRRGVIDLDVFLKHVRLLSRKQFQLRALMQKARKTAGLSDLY

Chain of Rap guanine nucleotide exchange factor 4 (Homo sapiens) (Q8WZA2 whole entry, looked up): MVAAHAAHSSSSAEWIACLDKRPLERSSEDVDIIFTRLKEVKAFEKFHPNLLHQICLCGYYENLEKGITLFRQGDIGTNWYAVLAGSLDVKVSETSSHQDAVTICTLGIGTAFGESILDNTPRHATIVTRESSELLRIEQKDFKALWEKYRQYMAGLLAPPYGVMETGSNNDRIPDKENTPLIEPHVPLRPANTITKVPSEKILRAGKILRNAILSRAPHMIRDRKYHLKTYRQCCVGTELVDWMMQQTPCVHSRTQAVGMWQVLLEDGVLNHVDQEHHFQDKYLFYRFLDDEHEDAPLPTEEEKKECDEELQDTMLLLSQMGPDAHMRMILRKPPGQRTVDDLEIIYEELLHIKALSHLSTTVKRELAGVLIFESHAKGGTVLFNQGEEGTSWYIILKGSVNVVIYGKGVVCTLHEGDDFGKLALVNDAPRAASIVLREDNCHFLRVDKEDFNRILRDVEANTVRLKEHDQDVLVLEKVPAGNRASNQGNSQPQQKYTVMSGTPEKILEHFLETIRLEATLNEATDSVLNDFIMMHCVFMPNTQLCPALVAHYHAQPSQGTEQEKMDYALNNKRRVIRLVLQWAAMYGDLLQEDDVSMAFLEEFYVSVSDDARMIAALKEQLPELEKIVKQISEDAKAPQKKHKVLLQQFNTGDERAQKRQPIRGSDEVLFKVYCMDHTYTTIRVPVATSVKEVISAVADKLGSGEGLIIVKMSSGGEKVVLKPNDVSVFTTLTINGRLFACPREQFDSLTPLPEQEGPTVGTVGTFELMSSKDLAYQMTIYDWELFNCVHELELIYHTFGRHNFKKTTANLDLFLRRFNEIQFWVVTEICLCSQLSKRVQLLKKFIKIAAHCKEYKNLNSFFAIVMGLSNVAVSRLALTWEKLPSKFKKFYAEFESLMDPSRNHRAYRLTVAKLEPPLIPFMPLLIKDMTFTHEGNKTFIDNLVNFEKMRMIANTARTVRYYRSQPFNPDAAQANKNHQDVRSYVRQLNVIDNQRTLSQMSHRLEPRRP

In the case of `CC(C)(C)c1ccc(-n2nc(C#N)c(Cl)cc2=O)cc1`, the Potency is 15.8 µM (active) in test [1], 42.6 µM (active) in test [2] and 0.338 µM (active) in test [3]. In addition, in test [4], the Potency result was “inactive”.
Regarding `CCN1C(=O)C(=CC=CN(C)c2ccccc2)SC1=S`, the Potency entry in test [2] and in test [3] was “inactive” in each case. Besides, in test [4], the activity change, negative = inhibition was 12.2% [at 30.8 µM]. The Potency in test [5] is 11.2 µM (active).
As to `O=C(O)c1cc(Cl)ccc1-c1ccc(/C=C/c2cc(C(F)(F)F)[nH]c(=O)n2)o1`, the Potency entry in test [6], in test [2] and in test [3] was “inactive” in each case. Moreover, in test [4], the activity change, negative = inhibition is 144% [at 30.8 µM]. Also, the Potency in test [5] is 12.6 µM (active).
For the molecule `O=S(=O)(c1ccc(Cl)c2ccccc12)N1CCCC1`, the Potency result in test [2], in test [3], in test [4] and in test [5] was “inactive” each time.
Turning to `COc1cccc(/C(O)=C/c2nc3ccc(C(=O)NCCc4cccc(C)c4)cc3[nH]c2=O)c1`, the Potency entry in test [2], in test [3], in test [4] and in test [5] was “inactive” in each case.
Turning to `COc1ccc(C2CC(c3cccs3)=NN2c2ccc(C=O)cc2)cc1` (centres undefined), the Potency entry in test [2], in test [3] and in test [4] was “inactive” each time. Moreover, the Potency in test [5] was 44.7 µM (active).
Consider `CCCCn1c(=O)[nH]c2nc3cc(N)ccc3nc2c1=O`, for which the Potency was 6.51 µM (active) in test [6] and 12.6 µM (active) in test [5]. In addition, the Potency result in test [2] and in test [3] was “inactive” throughout. Besides, the activity change, negative = inhibition in test [4] was 79.1% [at 30.8 µM].
For `N#Cc1cc(Br)ccc1N=C1CCCN1c1ccccc1`, the Potency entry in test [2], in test [4] and in test [5] was “inactive” throughout. The Potency in test [3] is 3.01 µM (active).
Take `O=C(NC1CCCC1)c1cccc2c1C(=O)c1ccc(N3CCCCC3)cc1S2(=O)=O`: the Potency result in test [2], in test [3], in test [4] and in test [5] was “inactive” throughout.
With `Brc1ccc(CSc2nccn2-c2ccccc2)cc1`, the Potency entry in test [2], in test [3] and in test [4] was “inactive” in each case. Besides, in test [5], the Potency was 1.58 µM (active).
Regarding `Oc1ccc(N=Cc2sc3ccccc3c2Cl)cc1`, the Potency entry in test [2], in test [3], in test [4] and in test [5] was “inactive” in each case.
As to `O=C(NCCOc1ccccc1F)c1ccccc1SCc1ccc(F)cc1`, the Potency entry in test [2], in test [4] and in test [5] was “inactive” throughout. Further, the Potency in test [3] was 10.7 µM (active).
On to `Cc1cccc(N2CCN(S(=O)(=O)c3ccc4c(c3)CCN4C(=O)CCC(=O)O)CC2C)c1` (centres undefined), for which the Potency in test [2] is 47.8 µM (active). The Potency entry in test [3], in test [4] and in test [5] was “inactive” in each case.
